# Screening results as filed in PubChem BioAssay.
# In the library only some 1.6% were active in any assay of this set; here they are far more common.
# Peg3 imprint: qHTS Assay for Compounds that Induce Erasure of Genomic Imprints. actives 0.02% (n = 110,000). mouse ES Peg3-LacZ reporter, beta-gal luminescence, 40 h. AID 1948, 2009. Potency, µM (titrated, usually from 60.7 µM), for inactives: top-dose activity change, positive = activation, actives largely listed as activators; further: potency means the concentration at half of the fitted maximal effect
#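 Readout: BetaGlo luminescence (5 min, room temp) for LacZ from the normally silent maternal Peg3 allele in female Peg3LacZ-Neo ES cells. Cells 300/well, 40 h, 37C, 5% CO2. Data normalized per plate to negative controls.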
# HBB splice mod: qHTS Assay for Modulators of Hemoglobin Beta Chain Splicing; HBB splicing reporter cell assay, activation; EGFP reporter with mutant IVS2-654 intron; response scale: normalised to 500 nM splice-correcting PNA; Potency, µM (doses to about 46.1 µM), without a hit: at the top dose activation, most hits filed as activators; actives 0.06% (n = 65,000); AID 925, 2007; further: potency means the concentration at half of the fitted maximal effect; 0% is about no effect
#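 HeLa cells stably expressing EGFP interrupted by mutant beta-globin intron 2 (IVS2-654), 500/well in 2% FCS. Treated with compound for 2 days at 37C. Splicing correction scored as total well GFP intensity (488 nm excitation, 500-520 nm emission); 500 nM antisense PNA served as control.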
# p53ts 32C tox: qHTS Screen for Compounds that Selectively Target Cancer Cells with p53 Mutations: Cytotoxicity of p53ts Cells at the Permissive Temperature; H1299-p53A138V at 32C, ATP luminescence viability, 24 h; Potency, µM (titrated, usually from 46.1 µM), for the others: at the highest dose activity change, negative = cytotoxicity, usual class: cytotoxic; actives 0.93% (n = 130,000);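 further: potency means the concentration at half of the fitted maximal effect; 0% = DMSO and -100% = full killing by reference compound; nearly all actives have a fitted effect of over 55% in size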
#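 ATP-content luminescence (ATPlite) read-out after 24 h compound exposure at 32C in H1299-p53A138V cells (600/well). Tested up to 46 uM. Normalized to DMSO (0%) and 100 uM tamoxifen (100% killing); Hill-fit AC50.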
# p53ts 39C kill: qHTS Screen for Compounds that Selectively Target Cancer Cells with p53 Mutations: Cytotoxicity of p53ts Cells at the Nonpermissive Temperature. H1299-p53A138V viability at 39C, ATP luminescence, 24 h. Potency, µM (titrated, usually from 46.1 µM), without a hit: at the highest dose activity change, negative = cell killing, usual class: cytotoxic. actives 1.5% (n = 130,000). AID 902, 2007; further: potency means the concentration at half of the fitted maximal effect; on the % scale 0 is the no-effect control and ±100 the full control effect; nearly all actives have a fitted effect of over 55% in size
# GFP derepression: qHTS Assay for Epigenetic Modulators; mouse C127i GFP locus derepression, cytometry, 30 h; Potency, µM (top dose mostly 46.1 µM), for the others: top-dose GFP derepression (activation); actives 0.09% (n = 68,000); AID 597, 2007; further: % of control where 0% means no effect
#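 Locus derepression in mouse mammary C127i cells whose integrated CMV-GFP reporter is normally silent; GFP expression after 30 h compound treatment was quantified by counting fluorescent cells.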
# UbGFP stabilizer: Ubiquitin-GFP Assay; Ubiquitin-GFP reporter cells, proteasome inhibition, GFP fluorescence; response scale: untreated = 0%, 10 µM MG-132 = 100%; Potency, µM (titrated, usually from 45.9 µM), without a hit: top-dose activation (GFP accumulation), hits mostly activators; 67,000 tested, under 10 active; AID 526, 2006; active means well fitted activation curve with a large enough effect, not every such curve was filed as active; inconclusive means small, poorly fitted or top-dose-only effect, or another doubt; inactive means no such curve, though single readings can be large or run the other way; further: potency means the concentration at half of the fitted maximal effect
#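 Reporter cells (U2OS, ubiquitin-G76V-GFP fusion) are plated overnight, then treated 4 hr at 37 °C with compound titrations from 46 uM down to 2.9 nM. Activity is scaled against untreated cells and 10 uM MG-132.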
# Starred values were filed as active, the others as inactive; ? = inconclusive; · = not tested or not shown; ! = not active in a repeat; [ ] = remark or other dose. Unless noted, the call rests on the fitted dose curve; in most records, active means well fitted curve in the direction sought with a large enough effect; inconclusive means small, poorly fitted or top-dose-only effect, or another doubt; inactive means no such curve, though single readings can be large; an effect the other way counts as inactive or inconclusive.
SMILES,Peg3 imprint,HBB splice mod,p53ts 32C tox,p53ts 39C kill,GFP derepression,UbGFP stabilizer
O=C(NCCS(=O)(=O)N1CCN(c2ccc(F)cc2)CC1)c1cccc(C(F)(F)F)c1,-10%[10.9 µM],·,-7%,-28%,·,·
COc1cccc(C(=O)Nc2nc3c(s2)CCCC3)c1,-51%[10.9 µM],·,10µM*,13µM*,·,·
COCCn1c(C)cc(O)c(C(c2ccccc2)N2CCN(c3ccccc3F)CC2)c1=O (stereo not given),-15%[10.9 µM],·,0%,-7%,·,·
CC(=O)c1ccc2c(c1)N(CCCN(C)C)c1ccccc1S2,-1%[16.8 µM],-1%[20.6 µM],-1%[20.6 µM],-14%[20.6 µM],3%[20.6 µM],2%[20.5 µM]
Fc1ccc(-c2nc3n(n2)Cc2ccccc2-3)cc1,-94%,-1%,16µM*,?,0%,-3%
CC(C)C(=O)N(Cc1cc(=O)[nH]c2ccccc12)c1ccccc1,-8%,-4%[57.5 µM],5%,6%,2%,-4%
CCc1ccc(NC(=O)CSc2cn(CC(=O)N3CCCC3)c3ccccc23)cc1,-12%[10.9 µM],·,-7%,-20%,·,·
O=C(CSc1nncs1)NCc1ccc2c(c1)OCO2,-12%,0%[57.5 µM],-9%,-13%,2%,-3%
Cc1cc(C)c2c(NC(=O)c3ccccc3Cl)c(C(=O)NCc3ccc(Cl)cc3)sc2n1,-10%[10.9 µM],·,?,2.5µM*,·,·
Cc1cccc(-n2ncc3c(NC4CCCC4)ncnc32)c1,19%[10.9 µM],·,13µM*,7.9µM*,·,·
CC(C)(C)c1cc(O)c(C(C)(C)C)cc1O,-10%,·,-18%,3%,1%,-2%
CCC(=O)N1c2ccc(S(=O)(=O)N3CCC(C)CC3)cc2CC1C (stereo not given),-15%[10.9 µM],·,0%,11%,·,·
COC(=O)c1nc2n(n1)C(c1cc(OC)ccc1OC)C=C(c1ccc(Br)cc1)N2 (stereo not given),-11%[10.9 µM],·,12%,-47%,·,·
CCn1c(COc2ccccc2)nnc1SCC(=O)Nc1cc(OC)ccc1OC,-23%,0%[57.5 µM],-2%,-8%,9%,3%
CCOC(=O)CNc1ncnc2nc[nH]c12,-78%,0%,7.9µM*,?,·,7%
Cc1ccc(Nc2nc(N)nc(CN3CCN(C)CC3)n2)cc1,-10%,3%[57.5 µM],-7%,0%,0%,-3%
CCOC(=O)/C(C#N)=C/c1ccc(-c2ccc(Br)cc2)o1,-10%[10.9 µM],·,-10%,39%,·,·
COc1ccc(Cn2c(SCC(N)=O)nc3c(sc4ccccc43)c2=O)cc1,11%[10.9 µM],·,-9%,13µM*,·,·
CC(=O)c1ccc(N2CCN(C(=O)CS(=O)(=O)c3cccc4nsnc34)CC2)cc1,-10%[10.9 µM],·,-4%,-26%,·,·
O=C(N/N=C/c1c[nH]c2ccccc12)c1cc(-c2ccc3ccccc3c2)n[nH]1,·,·,?,16µM*,·,·
O=C(Nc1ccc(CN2CCOCC2)cc1)c1cc2ccccn2n1,-88%,0%,5µM*,6.3µM*,0%,9%
Cc1ccc(-n2ncc3c(N(C)Cc4ccccc4)ncnc32)cc1,-12%[10.9 µM],·,?,16µM*,·,·
CC(=O)N1CCCc2cc(S(=O)(=O)N(C)CC(=O)Nc3ccc(F)cc3Cl)ccc21,-11%[10.9 µM],·,5%,-11%,·,·
COc1cc(C(=O)Nc2cccc(-c3nc4cc(C)ccc4o3)c2)cc(OC)c1OC,·,·,-25%,-27%,·,·
COc1ccc(CNC(=O)C2CCN(S(=O)(=O)c3cn(C)cn3)CC2)cc1,-5%[10.9 µM],·,-1%,-18%,·,·
SMILES,Peg3 imprint,HBB splice mod,p53ts 32C tox,p53ts 39C kill,GFP derepression,UbGFP stabilizer
O=C(CCS(=O)(=O)c1nc(-c2ccc3c(c2)OCO3)cc(C(F)(F)F)n1)Nc1ccccc1C(F)(F)F,4%[10.9 µM],·,?,7.9µM*,·,·
Cc1cc(C)cc(NC(=O)CSc2oc(-c3ccco3)nc2S(=O)(=O)c2ccc(Cl)cc2)c1,-29%[10.9 µM],·,10µM*,6.3µM*,·,·
Oc1ccc(NCc2ccc(OCc3ccccc3Cl)cc2)cc1,-65%[10.9 µM],·,?,10µM*,·,·
COC(=O)Cc1ccc(NC(=S)N2CCN(c3cccc(O)c3)CC2)cc1,·,·,·,12%,·,·
COc1ccc(CNC(=O)C(=O)Nc2ccccc2OC)cc1,-13%[10.9 µM],·,-1%,-8%,·,·
Cc1ccc(N2CCN(C(=O)c3cnn(-c4ccc(C)c(C)c4)c3C3CCNCC3)CC2)c(C)c1,1%[10.9 µM],·,-5%,20µM*,·,·
c1ccc(N2CCN(c3nc4cc5c(cc4s3)OCCO5)CC2)cc1,0%,-2%,-23%,-17%,1%,-1%
COC1=CC(=O)C(C(=O)c2ccccc2)=CC1=O,18%,·,?,?,·,·
CNc1nnc(-c2ccc(N(C)C)cc2)s1,·,·,6.3µM*,7.9µM*,·,·
CCCCn1cnc2cc(NCc3ccc(OCC)cc3)ccc21,-11%[10.9 µM],·,-10%,-20%,·,·
Cc1ccc(S(=O)(=O)N2CCOCC2)cc1C(=O)OCC(=O)N1CCc2ccccc2C1,-15%,0%[57.5 µM],-6%,-10%,-2%,-4%
O=C(COc1ccc(Cl)cc1Cl)Nc1ccc(Cl)cn1,-62%,-2%,5µM*,5µM*,2%,-6%
CCOc1cccc(C2c3c(oc4ccc(F)cc4c3=O)C(=O)N2CCOC)c1 (stereo not given),6%[10.9 µM],·,11%,28%,·,·
Nc1ccc2oc(-c3ccc4nc[nH]c4c3)nc2c1,·,·,8.9µM*,14µM*,·,·
Cc1ccccc1CN1C(=O)c2ccccc2Sc2ccc(C(=O)N3CCCC3)cc21,-14%[10.9 µM],·,16%,-5%,·,·
Cc1cccc(CCNC(=O)c2ccc3c(c2)nc2n3CCOC2)c1,-3%[10.9 µM],·,?,13µM*,·,·
Cc1cc(NC(=O)CN(c2cccc(C)c2C)S(=O)(=O)c2ccccc2)ccc1Br,-12%[10.9 µM],·,-11%,-28%,·,·
COc1ccc(-c2c(O)c3c(OC)c4c(cc3oc2=O)OC(C)(C)C=C4)cc1,1%,·,7.9µM*,6.3µM*,·,·
COc1ccc(C2=CC(c3cc(Br)ccc3F)n3c(nc4ccccc43)N2)cc1 (stereo not given),-17%[10.9 µM],·,16µM*,10µM*,·,·
O=C(/C=C\Nc1ccc2c(c1)OCO2)c1ccccn1,-86%,-6%,1.6µM*,2.5µM*,4%,5%
O=C(COC(=O)C1CCN(/C=C/C(=O)C(F)(F)F)CC1)Nc1ccccc1,·,·,·,10%,·,·
